Compound activity as filed in PubChem.
Only some compounds are listed: those with a hit (about 19% of all), similar ones and a draw of the others.
SW480 rerep – A quantitative high throughput screen for small molecules that induce DNA re-replication in SW480 colon adenocarcinoma cells; hit rate 1.8% among 340,000; SW480 DNA re-replication, Hoechst DNA content imaging, 48 h; AID 624297, 2012; Potency, µM (top dose mostly 46.1 µM), inactives show at the highest dose re-replication activation, hits mostly activators; further: potency means the concentration at half of the fitted maximal effect; % of control where 0% means no effect; nearly all actives have a fitted effect of over 55% in size
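Quantitative HTS format with DMSO vehicle controls; 48 hr drug incubation at 37 C, then 40 min Hoechst staining and scanning imager measurement at 405 nm excitation.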
TDP1 cell CPT – qHTS for Inhibitors of human tyrosyl-DNA phosphodiesterase 1 (TDP1): qHTS in cells in presence of CPT | chicken DT40 Tdp1-/-;hTDP1 cells + 20 nM CPT, ATP luminescence, 48 h | Potency, µM (top dose mostly 46.2 µM), for inactives: top-dose activity change, negative = growth inhibition, usual class: inhibitors | hit rate 12% among 420,000 | AID 686979, 2013; further: potency means the concentration at half of the fitted maximal effect; on the % scale 0 is the no-effect control and ±100 the full control effect; nearly all actives have a fitted effect of over 55% in size
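Chicken DT40 Tdp1-/- cells stably complemented with human TDP1 were seeded at 400 cells/well in medium containing 20 nM camptothecin, exposed to pin-transferred compounds, and grown at 37 °C for at least 48 hr. Viability was read as ATP luminescence.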
MCF10A rerep – A quantitative high throughput screen for small molecules that induce DNA re-replication in MCF 10a normal breast cells | MCF 10A DNA re-replication, Hoechst nuclear intensity, 48 h | Potency, µM (series often up to 46.1 µM), for inactives: at the highest dose activity, positive = re-replication, hits mostly activators | hit rate 2.9% among 350,000; further: potency means the concentration at half of the fitted maximal effect; % of control where 0% means no effect; nearly all actives have a fitted effect of over 50% in size
TDP1 cell noCPT – qHTS for Inhibitors of human tyrosyl-DNA phosphodiesterase 1 (TDP1): qHTS in cells in absence of CPT. DT40 Tdp1-/- hTDP1 cells, no CPT, ATP luminescence, 48 h. Potency, µM (doses to about 46.2 µM), without a hit: top-dose activity change, negative = growth inhibition, usual class: inhibitors. hit rate 15% among 420,000; further: potency means the concentration at half of the fitted maximal effect; on the % scale 0 is the no-effect control and ±100 the full control effect; nearly all actives have a fitted effect of over 55% in size
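Compound effects on proliferation are scored in DT40 Tdp1-/-;hTDP1 cells in the absence of CPT. ATP levels (CellTiter-Glo luminescence) are recorded after a ≥48 hr, 37 °C incubation.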
IL-1B inflam inh – qHTS for Inhibitors of Inflammasome Signaling: IL-1-beta AlphaLISA Primary Screen; THP-1 LPS/ATP IL-1B secretion, AlphaLISA, 16 h; hits give low values; activity change, % at 57.5 µM; hit rate 4.7% among 360,000; in the data active means activity change below about -50%; inconclusive means mostly about -30% to -49%; further: on the % scale 0 is the no-effect control and ±100 the full control effect
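THP-1 cells pretreated 1 hr with compounds (up to 57.5 uM final), then stimulated with LPS (250 ng/mL final) plus ATP (1.25 mM final); secreted IL-1B measured by AlphaLISA after 16 hr, decreased signal indicating inhibition.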
Chronic BCR inh – qHTS Assay to Find Inhibitors of Chronic Active B-Cell Receptor Signaling | ABC-DLBCL IkBa-CBG/CBR reporter, luminescence ratio, 4 h | Potency, µM (series often up to 46.1 µM), for inactives: top-dose activity change, negative = inhibition, hits mostly inhibitors | hit rate 0.05% among 340,000 | AID 493014, 2011; active means well fitted inhibition curve with a large enough effect in the signal ratio, with a control signal flat, not every such curve was filed as active; inconclusive means small, poorly fitted or top-dose-only effect, or effect the other way, or a change in a side signal; the % refers to the signal ratio;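 further: potency means the concentration at half of the fitted maximal effect; plate controls were basal doxycycline-induced cells for no effect and cells given 10 µM MG132 for full effect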
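Concentration-response series (up to 46 uM) were applied to TMD8 dual-reporter cells for 4 h at 37C with doxycycline. Green/red ratio, after filter-overlap correction, defined %Activity; red signal alone was normalised to basal cells and zero luminescence.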
* hit, by the source's call; u = inconclusive; x = not tested or not shown; ! = not active in a repeat; [ ] = dose if it differs, or a comment. Unless noted, the call rests on the fitted dose curve; in most records, active means well fitted curve in the direction sought with a large enough effect; inconclusive means small, poorly fitted or top-dose-only effect, or another doubt; inactive means no such curve, though single readings can be large; an effect the other way counts as inactive or inconclusive.

SMILES	SW480 rerep	TDP1 cell CPT	MCF10A rerep	TDP1 cell noCPT	IL-1B inflam inh	Chronic BCR inh
Cc1cc(=O)cc2oc3cc(N)c(-c4c(C)cc(O)cc4O)c(C)c3nc1-2	x	4.5%	x	-23.9%	x	x
Cc1nc(N2CCN(c3ccccn3)CC2)c2c(C)c(C(=O)N3CCN(c4cccc(Cl)c4)CC3)sc2n1	5.9%	14.6µM*	u	20.6µM*	-5.0	4.6%
O=C(CSc1nc(-c2ccccc2)cc(=O)[nH]1)N1CCc2ccccc21	15.8%	20.6µM*	u	16.4µM*	8.8	-10.5%
COc1ccc(N(CC(=O)NN=C2CCN(C)CC2)S(=O)(=O)c2ccc(NC(C)=O)cc2)cc1	1.4%	-16.7%	-8.5%	-1.3%	2.7	2.1%
Cc1ccc(C(=O)N2CCN(c3ccc(NC(=S)NC(=O)Cc4ccccc4)cc3)CC2)cc1	-2.5%	35.5µM*	u	u	-14.5	2.8%
Cc1ccc(C[C@@H](NS(=O)(=O)c2ccc(C(=O)O)cc2)C(=O)O)cc1	x	x	x	x	x	-3.7%
CC(=O)Oc1ccc(/C=C2/CCc3ccccc3C2=O)cc1	-13.0%	u	u	u	-13.3	u
Cc1cccc(OCc2cc(=O)n3c(-c4ccccc4)csc3n2)c1C	x	-12.3%	x	-41.2%	x	x
O=C(Nc1sc2c(c1C(=O)O)CCC2)c1ccco1	-4.7%	-1.0%	0.2%	-27.9%	-6.3	u
CCC(=O)Nc1ccc(C(=O)OCc2ccccc2)cc1	-2.7%	-20.3%	2.1%	-1.2%	-1.6	u
COc1ccc(/C=C/C(=O)NCC(=O)N2CCC(N(C)CCN3CCOCC3)CC2)cc1OC	-8.3%	11.9%	3.9%	19.8%	-5.4	0.4%
Cc1ccc(CC(=O)N(Cc2ccccc2)c2ccccn2)cc1	-6.2%	u	8.0%	u	7.6	6.6%
OC(Cc1ccccc1Br)c1ncc(-c2cccc(C(F)(F)F)c2)[nH]1 (centres undefined)	x	23.1µM*	x	16.4µM*	-61.4*	x
COc1ccc(/C=C/c2c(-c3ccc(OC)cc3)sc3ccc(N4CCOCC4)cc23)cc1	0.9%	-21.3%	8.2µM*	-26.0%	-4.2	1.4%
CCOC(=O)C1=C(C)NC(C)=C(C(=O)OC)[C@H]1c1cccc([N+](=O)[O-])c1	x	26.6µM*	x	23.7µM*	x	x
O=C(NC1CCCCC1)C1c2ccccc2OCC(=O)N1CCc1c[nH]c2ccccc12 (centres undefined)	x	-21.9%	x	25.9µM*	0.7	x
CC1CCC(NC(=O)c2nn(C)c3c2CSc2ccccc2-3)CC1 (centres undefined)	u	u	u	u	0.0	-2.5%
Cc1ccc(CCC(=O)Nc2ncc(Cc3cccc(Cl)c3Cl)s2)o1	1.16µM*	0.0231µM*	u	0.0164µM*	14.4	u
CN1OC[C@@H]2CN(Cc3cc(Cl)cc(Cl)c3)[C@H](c3cccc(-c4ccc(C#N)cc4)c3)C[C@@H]21	x	20.6µM*	x	u	u	x
O=[N+]([O-])c1ccc(C2Oc3ccccc3C3CC(c4ccccc4)=NN32)s1 (centres undefined)	23.1µM*	x	14.6µM*	x	x	u
CN1CCN(Cn2cc(/C=C/C(=O)c3ccccc3)c3ccccc32)CC1	u	-26.3%	u	u	-65.9*	u
CCCc1nnc(SCc2ccc(OC)cc2)n1N	-3.9%	25.9µM*	-0.3%	18.4µM*	-7.2	4.3%
O=C(Cn1nc(-c2ccccc2)nc1-c1ccccc1)OC1CCCCC1	4.2%	u	u	18.4µM*	0.0	5.1%
Cn1c(SCc2ccccc2)nnc1C1CCCN(Cc2cccc3ncccc23)C1 (centres undefined)	x	u	x	-27.5%	x	x
COc1cc(C2CC(=O)c3c([nH]c(C(=O)OCc4ccc(C)cc4)c3C)C2)cc(OC)c1OC (centres undefined)	x	1.46µM*	x	0.92µM*	x	x
SMILES	SW480 rerep	TDP1 cell CPT	MCF10A rerep	TDP1 cell noCPT	IL-1B inflam inh	Chronic BCR inh
Cc1ccc(CNS(=O)(=O)c2c(C(=O)N3CCCCC3)c(C)n(C)c2C)cc1	5.9%	-2.8%	1.5%	14.6%	u	-17.5%
CCOC(=O)/C=C/C(=O)Nc1ccccc1C(=O)NC1CCCCC1	u	u	u	u	-51.1*	2.6%
COc1ccccc1-c1sc2ccccc2c1-c1ccc(OCCN2CCOCC2)cc1	23.5%	u	28.0%	13µM*	8.0	u
CC(C)Cc1nc(N2CCN(C(=O)c3ccco3)CC2)c(C#N)c2c1CCC2	3.3%	u	20.6µM*	-28.7%	-7.7	u
COc1cc(NC(=O)CNC(=O)Cn2ccc3ccccc3c2=O)cc(OC)c1OC	-1.2%	-20.2%	20.4%	u	3.7	-3.8%
COC(=O)c1ccc(N/C=C/C(=O)c2ccc(OC)c(OC)c2)cc1	-4.6%	7.5%	u	-0.4%	0.0	u
O=S(=O)(c1ccc(Cl)cc1)c1nc(-c2ccccc2F)oc1NCc1ccccc1	x	u	x	18.4µM*	x	x
O=C(NCCc1cccs1)Nc1nnc([C@H]2C[C@H](O)[C@@H](CO)O2)s1	x	-11.5%	x	-0.8%	17.6	x
CC1C(=O)Nc2ccc(S(=O)(=O)N3CCN(c4cccc(C(F)(F)F)c4)CC3)cc2NC1=O (centres undefined)	344.8%	25.9µM*	u	-68.6%	-5.9	-16.5%
COc1ccc(C2C3=C(CC(C)(C)CC3=O)Oc3ncn(Cc4ccccc4)c(=N)c32)cc1 (centres undefined)	u	u	16.4µM*	-48.9%	-54.8*	10.8%
C[C@@H](NCc1cc(Br)cc2[nH]c(=O)c(=O)[nH]c12)P(=O)(O)O	x	-14.4%	x	-10.2%	x	x
COc1ccc(-c2ccc3c(N)c(C(=O)c4cccc(OC)c4)sc3n2)cc1	u	u	20.6µM*	u	0.0	17.3%
O=C(/C=C/c1cn(CC(O)CN2CCCCC2)c2ccccc12)c1cccs1 (centres undefined)	20.6µM*	u	23.1µM*	16.4µM*	-67.8*	u
CC1(C)[C@@H]2CC[C@@]1(C)C(=O)C2	7.5%	8.41µM*!	10.6%	3.35µM*!	x	x
COc1ccccc1N1CCN(C(=O)CN2C(=O)c3cccc4cccc(c34)C2=O)CC1	-3.7%	25.9µM*	-7.0%	u	u	1.4%
CC(=C/c1ccc(C(C)C)cc1)/C=N/NC(=O)CSc1ccccn1	1.5%	u	u	u	-9.4	0.0%
CSc1ccccc1C(=O)NCc1ccccc1C	2.6%	-14.4%	4.3%	-20.8%	-12.4	-2.9%
COc1ccc(C2=Nc3ccccc3N(C(=O)c3ccc(C(F)(F)F)cc3)C2C(=O)NCc2ccccc2)cc1 (centres undefined)	x	u	x	u	16.4	x
